The record followed here is PubChem BioAssay AID808 (Columbia University Molecular Screening Center, 2007).

SMILES strings stand for the structures. Among all 93,000 compounds or so, about 180 (0.19%) were called active. The sample as a whole holds a higher share of actives than the screen did. Values without a mark were called inactive.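 Rule for the calls: active = activation above the screen mean plus 3 SD, with well images confirming the hit on visual review (cut at about 28% in these data, passing the limit was not always enough); inconclusive = activation above that limit but images do not confirm it; inactive = activation not above that limit.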

The test can be described thus: enhancers of endothelial VCAM-1 upregulation by TNFa – imaging, HUVEC, TNFa stimulus, immunofluorescence, primary screen (AID 808).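 Note: signal is the number of cytoplasmic VCAM-1 stained grains per positive cell.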 Conditions: HUVEC TNFa-stimulated VCAM-1 immunofluorescence, high-content imaging; at 2 µM; stronger effect = higher value; scaled per plate to unstimulated/TNFa-only wells.
`Cc1cccc(N=C2NC(=O)CS2)c1C`: the activation is -97.1%.
As for `C/C(=N\NC(=O)c1ccc(C)cc1)C1C(=O)c2ccccc2C1=O`, the activation was -6.4%.
For the compound `O=C(OCC(=O)N1CCCC1)c1ccco1`, the activation was -4.1%.
`O=C1CC(Sc2ncn[nH]2)C(=O)N1c1ccccc1` (configuration not stated): the activation is 4.7%.
For the compound `CC(C)N1C(=O)C2C(C(=O)NC3CCCCC3)C3C=CC2(O3)C1C(=O)NC1CCCC1` (configuration not stated), the activation was -10.8%.
For the compound `O=C(Nc1ccc(Sc2ccc(Br)cc2)cc1)c1ccco1`, the activation is -2.8%.
Turning to `Cn1cnc([N+](=O)[O-])c1Nc1ccccc1O`, the activation is 17.4%.
The result for `NC(=O)COc1ccc2c3c(c(=O)oc2c1)CCCCC3` reads -35%.
In the case of `C=CCn1c2ccccc2c2nnc(SC(CC)C(=O)Nc3nc(C)c(C(=O)OCC)s3)nc21` (configuration not stated), the activation was 10%.
For the compound `CN(C)CCCn1c(N)c(C#N)c2nc(C#N)c(C#N)nc21`, the activation was -7.9%.
On to `CSc1nc2ccccc2cc1/C=C(\C#N)c1ccc(Cl)cc1Cl`, for which the activation is -3.2%.
The result for `O=C(c1ccc(Cl)cc1)c1ccc(OCC(O)CN2CCCCC2)cc1` (configuration not stated) reads -0.9%; that for `C=CCn1c(COc2ccccc2F)nnc1SCC(=O)N1CC(=O)Nc2ccccc21`, -4.4%; that for `CCOc1ccc(NC(=O)CCC(=O)n2nc(C)cc2C)cc1`, -6.7%.
In the case of `Cn1c(C(=O)OC(C(=O)NC2CCCCC2)c2ccccn2)cc2sccc21` (configuration not stated), the activation is 7.6%.
`NNC(=O)C1CCCn2c1nc1sc3c(c1c2=O)CCCC3` (configuration not stated): the activation was -4.7%.
Next, `Cc1cccc(C)c1OC(=O)CSc1nnc(-c2ccccc2)o1`: 3.9%; `COc1cc(C)nc(N2CCCC(C(=O)NCC(C)C)C2)n1` (configuration not stated): 5.6%; `CC1(C)OC(=O)N2CCc3ccccc3C21C` (configuration not stated): 0.2%.
The result for `CCOC(=O)c1sc(NC(=S)n2cc(C)cn2)c(C(=O)OCC)c1C` reads -0.6%.
Turning to `CCCCN=C1N/C(=C\c2ccco2)C(=O)N1c1ccccc1`, the activation is -7.6%.
Next, `CC(N)C12CC3CC(CC(O)(C3)C1)C2` (configuration not stated): 1%.
Consider `O=c1c2ccccc2nc2n1C(CSCc1cccc(C(F)(F)F)c1)CS2` (configuration not stated), for which the activation was -7.9%.
Consider `c1ccc(CSc2nnc(-c3ccco3)n2Cc2ccccc2)cc1`, for which the activation is 1.1%.
Consider `CC1(C)C2CCC13CS(=O)(=O)NC3C2` (configuration not stated), for which the activation was 19.3%.
Turning to `O=C(CS(=O)(=O)c1cn(Cc2cccc(F)c2)c2ccccc12)N1CCCCC1`, the activation is -50.1%.
Take `CC1(C)C/C(=C(/C#N)C(N)=O)CCO1`: the activation is 3.2%.
